Source: PubChem BioAssay (NCI)
This is part of a sample that, as a whole, favours compounds with a hit. Of some 79,000 tested, about 15% had one in any assay. The source made the active and inactive calls. Cut-off read from the data, not from the text of the source: active = growth inhibition above about 70%; inactive = the rest.

Columns and labels:
[1] = NCI Yeast Anticancer Drug Screen. Data for the wt1 strain (AID 149);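 note: 0% = growth of vehicle-treated wt1 cultures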; settings: S. cerevisiae wt1 strain (SPY 50644) growth inhibition, hits give high values
How it was run: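 Vehicle-normalised growth inhibition; strain wt1; compound exposure.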

[2] = NCI Yeast Anticancer Drug Screen. Data for the rad50EPP+ strain (AID 151);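 note: 0% = growth of vehicle-treated control cultures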; settings: S. cerevisiae rad50 mutant strain, hits give high values
How it was run: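 Yeast strain carrying rad50 alteration (rad50EPP+) exposed to compounds; growth inhibition measured relative to vehicle-treated controls.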

[3] = NCI Yeast Anticancer Drug Screen. Data for the mgt1 strain (AID 153); settings: S. cerevisiae mgt1 mutant growth inhibition, hits give high values
How it was run: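 Yeast mgt1 strain (DNA repair/cell-cycle alteration panel) exposed to compounds; growth inhibition measured relative to vehicle-treated controls.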

[4] = NCI Yeast Anticancer Drug Screen. Data for the rad50 strain (AID 155);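 note: 0% = growth of vehicle-only cultures of the same strain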; settings: S. cerevisiae rad50 strain growth inhibition, hits give high values
How it was run: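 A DNA repair-deficient yeast mutant serves as the test organism; compound-induced growth inhibition is calculated against vehicle-treated cells.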

[5] = NCI Yeast Anticancer Drug Screen. Data for the mec2-1 strain (AID 157); settings: S. cerevisiae mec2-1 strain, hits give high values
How it was run: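 mec2-1 yeast strain, carrying an alteration in DNA damage repair or cell cycle control, was exposed to compounds; growth inhibition was measured relative to vehicle-treated controls.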

[6] = NCI Yeast Anticancer Drug Screen. Data for the rad14 strain (AID 159);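 note: 0% = growth of vehicle-treated control cultures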; settings: S. cerevisiae rad14 strain growth inhibition, hits give high values
How it was run: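 Vehicle-treated cultures served as the baseline for growth inhibition of a DNA repair-mutant yeast strain exposed to each compound.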

[7] = NCI Yeast Anticancer Drug Screen. Data for the sgs1 mgt1 strain (AID 161);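 note: 0% = growth of cultures given vehicle only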; settings: S. cerevisiae sgs1 mgt1 strain, hits give high values
How it was run: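 Yeast cells carrying a defined DNA-repair defect were exposed to test compounds. Growth inhibition was measured relative to vehicle-treated controls.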

[8] = NCI Yeast Anticancer Drug Screen. Data for the CLN2oe strain (AID 163);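 note: 0% = growth of vehicle-only control cultures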; settings: S. cerevisiae CLN2oe strain, hits give high values
How it was run: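 Yeast cells carrying a defined cell-cycle control alteration were exposed to test compounds. Growth inhibition was scored against vehicle-treated control cultures.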

[9] = NCI Yeast Anticancer Drug Screen. Data for the cln2 rad14 strain (AID 165);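 note: 0% = growth equal to vehicle treated cultures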; settings: S. cerevisiae cln2 rad14 strain, hits give high values
How it was run: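 Yeast carrying cln2 and rad14 alterations (cell cycle control and DNA damage repair) were exposed to compounds. Growth inhibition was measured against vehicle-treated controls.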

[10] = NCI Yeast Anticancer Drug Screen. Data for the bub3 strain (AID 167); settings: S. cerevisiae bub3 mutant strain, hits give high values
How it was run: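 Inhibition values come from growth of compound-treated mutant yeast normalised to vehicle-treated controls.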

[11] = NCI Yeast Anticancer Drug Screen. Data for the wt2 strain (AID 169);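 note: 0% = growth of vehicle-treated yeast cultures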; settings: S. cerevisiae wt2 strain growth inhibition, hits give high values
How it was run: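 Yeast cells were exposed to test compounds, and growth inhibition was measured relative to vehicle-treated controls.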

[12] = NCI Yeast Anticancer Drug Screen. Data for the mlh1 strain (AID 171);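 note: 0% = growth of vehicle-treated control cultures of the same strain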; settings: S. cerevisiae mlh1 strain growth inhibition, hits give high values
How it was run: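 Yeast carrying a defined genetic alteration in DNA damage repair or cell cycle control were exposed to test compounds. Growth inhibition was measured relative to vehicle-treated controls.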

[13] = NCI Yeast Anticancer Drug Screen. Data for the sgs1 strain (AID 173);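 note: 0% = growth of vehicle-only control cultures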; settings: S. cerevisiae sgs1 mutant, hits give high values
How it was run: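 Yeast mutant strains carrying defined defects in DNA damage repair or cell cycle control were exposed to test compounds. Growth inhibition was scored against vehicle-treated controls.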

[14] = NCI Yeast Anticancer Drug Screen. Data for the mlh1 rad18 strain (AID 175); settings: S. cerevisiae mlh1 rad18 strain growth inhibition, hits give high values
How it was run: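 Growth inhibition of the yeast strain was measured after compound exposure and expressed relative to vehicle-treated controls. The strain carries defined defects in DNA damage repair.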

[15] = NCI Yeast Anticancer Drug Screen. Data for the rad18 strain (AID 177); settings: S. cerevisiae rad18 mutant growth inhibition, hits give high values
How it was run: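 Yeast carrying a defined DNA damage repair alteration were exposed to compounds. Growth inhibition was expressed relative to vehicle-treated controls.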

[16] = at 5.0 µM (retest, dose inferred, filed as 0.5)
[17] = at 50.0 µM (retest, dose inferred, filed as 5.0)

Measured: growth inhibition

COc1cc(C2c3cc4c(cc3OC(NNc3ccccc3)C2C)OCO4)cc(OC)c1OC (stereo unspecified)
active: [1]; at 33.0 µM 74% | [1]; at 100.0 µM 94% | [3]; at 33.0 µM 82% | [3]; at 100.0 µM 89% | [4]; at 33.0 µM 92% | [4]; [17] 96% | [4]; at 100.0 µM 73% | [5]; [17] 96% | [5]; at 100.0 µM 91% | [6]; at 100.0 µM 75% | [7]; [17] 97% | [8]; at 33.0 µM 89% | [8]; at 100.0 µM 79% | [9]; [17] 95% | [10]; at 11.0 µM 73% | [10]; at 33.0 µM 89% | [10]; [17] 94% | [10]; at 50.0 µM 88.2% | [10]; at 100.0 µM 83% | [11]; at 33.0 µM 96% | [11]; at 100.0 µM 90% | [13]; at 33.0 µM 88% | [13]; at 100.0 µM 94% | [14]; [17] 94% | [14]; at 50.0 µM 77% | [15]; at 33.0 µM 94% | [15]; at 100.0 µM 84%
inactive: [1]; at 1.2 µM 16% | [1]; at 3.7 µM 9% | [1]; at 11.0 µM 19% | [2]; at 1.2 µM 39% | [2]; at 3.7 µM 42% | [2]; at 11.0 µM 48% | [2]; at 33.0 µM 47% | [2]; at 100.0 µM 67% | [3]; at 1.2 µM 13% | [3]; at 3.7 µM 23% | [3]; at 11.0 µM 26% | [4]; at 1.2 µM 23% | [4]; at 3.7 µM 33% | [4]; [16] 14% | [4]; at 11.0 µM 52% | [4]; at 50.0 µM 12.3% | [5]; at 1.2 µM 2% | [5]; at 3.7 µM 5% | [5]; [16] 10% | [5]; at 11.0 µM 16% | [5]; at 33.0 µM 63% | [5]; at 50.0 µM 40.5% | [6]; at 1.2 µM -2% | [6]; at 3.7 µM 1% | [6]; at 11.0 µM 29% | [6]; at 33.0 µM 52% | [7]; [16] -4% | [7]; at 50.0 µM 20.6% | [8]; at 1.2 µM 41% | [8]; at 3.7 µM 40% | [8]; at 11.0 µM 46% | [9]; [16] 17% | [9]; at 50.0 µM 53% | [10]; at 1.2 µM 7% | [10]; at 3.7 µM 20% | [10]; [16] 19% | [11]; at 1.2 µM -2% | [11]; at 3.7 µM -13% | [11]; at 11.0 µM 41% | [12]; at 1.2 µM 16% | [12]; at 3.7 µM 23% | [12]; at 11.0 µM 24% | [12]; at 33.0 µM 26% | [12]; at 100.0 µM 30% | [13]; at 1.2 µM 29% | [13]; at 3.7 µM 37% | [13]; at 11.0 µM 34% | [14]; [16] 36% | [15]; at 1.2 µM 52% | [15]; at 3.7 µM 56% | [15]; at 11.0 µM 64%

CCN(CC)[P+](c1ccccc1O)(N(CC)CC)N(CC)CC
inactive: [1]; at 1.2 µM -35% | [1]; at 3.7 µM -25% | [1]; at 11.0 µM 12% | [1]; at 33.0 µM 34% | [2]; at 1.2 µM -35% | [2]; at 3.7 µM -26% | [2]; at 11.0 µM -33% | [2]; at 33.0 µM -31% | [2]; at 100.0 µM -34% | [3]; at 1.2 µM -42% | [3]; at 3.7 µM -42% | [3]; at 11.0 µM -32% | [3]; at 33.0 µM 13% | [4]; at 1.2 µM -30% | [4]; at 3.7 µM 9% | [4]; [16] 37% | [4]; at 11.0 µM 43% | [4]; at 33.0 µM 54% | [4]; [17] 68% | [4]; at 50.0 µM 61.5% | [5]; at 1.2 µM -78% | [5]; at 3.7 µM -39% | [5]; [16] 28% | [5]; at 11.0 µM 29% | [5]; at 33.0 µM 24% | [5]; [17] 55% | [5]; at 50.0 µM 62.1% | [6]; at 1.2 µM -46% | [6]; at 3.7 µM -38% | [6]; at 11.0 µM -21% | [6]; at 33.0 µM 32% | [7]; [16] 7% | [7]; at 50.0 µM 64.8% | [8]; at 1.2 µM -56% | [8]; at 3.7 µM -8% | [8]; at 11.0 µM -23% | [8]; at 33.0 µM 5% | [9]; [16] 8% | [9]; at 50.0 µM 57.6% | [10]; at 1.2 µM -41% | [10]; at 3.7 µM -3% | [10]; [16] 23% | [10]; at 11.0 µM 23% | [10]; at 33.0 µM 60% | [10]; at 50.0 µM 54.6% | [11]; at 1.2 µM -25% | [11]; at 3.7 µM -13% | [11]; at 11.0 µM -19% | [11]; at 33.0 µM 7% | [12]; at 1.2 µM -60% | [12]; at 3.7 µM -61% | [12]; at 11.0 µM -22% | [12]; at 33.0 µM 30% | [13]; at 1.2 µM -82% | [13]; at 3.7 µM -50% | [13]; at 11.0 µM -25% | [13]; at 33.0 µM 11% | [14]; [16] 39% | [15]; at 1.2 µM -6% | [15]; at 3.7 µM 37% | [15]; at 11.0 µM 53% | [15]; at 33.0 µM 59%
active: [1]; at 100.0 µM 84% | [3]; at 100.0 µM 76% | [4]; at 100.0 µM 90% | [5]; at 100.0 µM 85% | [6]; at 100.0 µM 95% | [7]; [17] 99% | [8]; at 100.0 µM 93% | [9]; [17] 96% | [10]; [17] 98% | [10]; at 100.0 µM 87% | [11]; at 100.0 µM 77% | [12]; at 100.0 µM 73% | [13]; at 100.0 µM 74% | [14]; [17] 74% | [14]; at 50.0 µM 70.2% | [15]; at 100.0 µM 90%
